Source: PubChem BioAssay (National Center for Advancing Translational Sciences (NCATS))
Sampled rows, rich in hits. Any-hit rate of the full collection: about 3.5%.
Tau fibril ThT = inhibitors of human tau fibril formation, thioflavin T binding | recombinant tau K18 P301L, heparin-induced fibrillization, ThT fluorescence | Potency, µM (titrated, usually from 57.4 µM), usual class: inhibitors | 270,000 compounds, 2.1% hits; further: nearly all actives have a fitted effect of over 55% in size
Target sequence (P10636 561-689 P618L limits assumed): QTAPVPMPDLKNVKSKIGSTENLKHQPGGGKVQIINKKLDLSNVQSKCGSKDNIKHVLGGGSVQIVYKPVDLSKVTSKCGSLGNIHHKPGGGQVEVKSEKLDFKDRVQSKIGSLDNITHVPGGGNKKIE
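Heparin-induced (20 uM) aggregation of recombinant human K18 P301L tau, 15 uM unlabeled with 0.24 uM labeled, pH 7 acetate buffer, 6 hr at 37 C with compound. Fibrils quantified by 30 uM ThT fluorescence after 1 hr ambient incubation.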
Tau fibril FP = blocks human tau fibril formation measured by polarization | Potency, µM (titrated, usually from 57.7 µM), actives largely listed as inhibitors | AID 1468 | K18 P301L tau heparin fibrillization, Alexa594 FP, 6 h | 280,000 compounds, 0.39% hits; further: nearly all actives have a fitted effect of over 55% in size
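Compound effects on tau fibrillization are measured by Alexa 594 fluorescence polarization (ex 555, em 632 nm). K18 P301L tau is used at 15 uM with 0.24 uM labeled tracer, and 20 uM heparin induces aggregation over 6 hr at 37 C.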
TR SRC2 fluor cs = counter-screen for TRb-SRC2 inhibitors: fluorescence interference. Potency, µM (top dose mostly 106 µM). TRb/SRC2 Texas Red total fluorescence interference. 280,000 compounds, 0.29% hits; active means well fitted curve in either direction with a large enough effect; inconclusive means small, poorly fitted or top-dose-only effect
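Human TRβ ligand-binding domain (0.6 uM) and Texas Red SRC2 peptide (20 nM) in Tris buffer with 1 uM T3 and 5% DMSO were incubated with pinned compound for 5 hr at ambient temperature. Total fluorescence was computed as S + 2P (555/632 nm).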
KDM4E inh = blocks human JMJD2E demethylase activity; 230,000 compounds, 1.6% hits; JMJD2E catalytic domain, FDH-coupled NADH fluorescence (FDH is formaldehyde dehydrogenase); B2RXH2; Potency, µM (titrated, usually from 57.1 µM), most hits filed as inhibitors; active means well fitted inhibition curve with a large enough effect, not every such curve was filed as active; inconclusive means small, poorly fitted or top-dose-only effect, or another doubt; inactive means no such curve, though single readings can be large or run the other way; further: nearly all actives have a fitted effect of over 50% in size
Target sequence (B2RXH2 1-337 limits assumed): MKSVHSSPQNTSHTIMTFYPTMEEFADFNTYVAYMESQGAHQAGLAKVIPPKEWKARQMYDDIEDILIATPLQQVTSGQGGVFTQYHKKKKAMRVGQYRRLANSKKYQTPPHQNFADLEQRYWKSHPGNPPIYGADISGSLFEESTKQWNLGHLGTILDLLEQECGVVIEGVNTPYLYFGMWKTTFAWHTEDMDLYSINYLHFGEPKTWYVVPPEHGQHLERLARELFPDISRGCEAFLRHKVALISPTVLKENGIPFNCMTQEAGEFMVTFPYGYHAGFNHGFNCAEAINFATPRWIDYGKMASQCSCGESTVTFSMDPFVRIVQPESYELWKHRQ
Tau fluor cs = counter-screen for tau fibril formation inhibitors. tau K18 P301L (four-repeat tau fragment) Alexa594 fluorescence, heparin fibrillization. Potency, µM (highest dose often 57.7 µM). 280,000 compounds, 0.93% hits; further: nearly all actives have a fitted effect of over 55% in size
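Human K18 P301L tau (15 uM unlabeled plus 0.24 uM Alexa 594-labeled, final) in 100 mM sodium acetate pH 7 was mixed with compound and 20 uM heparin and incubated 6 hr at 37 C.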
TRb SRC2 PPI = TRbeta-SRC2 interaction inhibition; TRbeta-SRC2 peptide binding, fluorescence polarization; receptor liganded with 1 µM T3; Potency, µM (top dose mostly 106 µM), most hits filed as inhibitors; AID 1469; 280,000 compounds, 0.065% hits; P10828; further: nearly all actives have a fitted effect of over 50% in size
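Fluorescence polarization of 20 nM Texas Red SRC2 peptide with 0.6 uM human TRb ligand-binding domain, in Tris buffer with 1uM T3 and 5% DMSO. Incubated 5 hr ambient; normalized to unbound and bound controls.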
Numbers stand for hits; [ ] = remark or other dose. Unless noted, the call rests on the fitted dose curve; in most records, active means well fitted curve in the direction sought with a large enough effect; inconclusive means small, poorly fitted or top-dose-only effect, or another doubt; inactive means no such curve, though single readings can be large; an effect the other way counts as inactive or inconclusive.

How did CCOP(=O)(OCC)C(NC(=O)Cc1ccccc1)C(Cl)(Cl)Cl (configuration not stated) do in these assays?
Tau fibril ThT: inactive; Tau fibril FP: inactive; TR SRC2 fluor cs: inactive; KDM4E inh: inactive; Tau fluor cs: inactive; TRb SRC2 PPI: inactive

How did C=C1C(=O)O[C@H]2C[C@@H](C)[C@@H]3C=CC(=O)[C@@]3(C)C[C@H]12 do in these assays?
Tau fibril ThT: 17.8µM; Tau fibril FP: inconclusive; TR SRC2 fluor cs: inactive; KDM4E inh: inactive; Tau fluor cs: inactive; TRb SRC2 PPI: inactive

What do the screens show for `CC(C)NCC(O)c1ccc(N)c(C#N)c1` (configuration not stated)?
Tau fibril ThT: inactive; Tau fibril FP: inactive; TR SRC2 fluor cs: inactive; Tau fluor cs: inactive; TRb SRC2 PPI: inactive

Results for C=C1C(=O)O[C@@H]2C[C@@H](C)[C@@H]3C4OC4C(=O)[C@@]3(C)[C@@H](O)[C@H]12 (some centres not stated) ?
Tau fibril ThT: 12.6µM; Tau fibril FP: 7.94µM; TR SRC2 fluor cs: inactive; KDM4E inh: inactive; Tau fluor cs: inactive; TRb SRC2 PPI: inactive

What do the screens show for `COP(=O)(Cc1ccc(C#N)o1)OC`?
Tau fibril ThT: inactive; Tau fibril FP: inactive; TR SRC2 fluor cs: inactive; KDM4E inh: inactive; Tau fluor cs: inactive; TRb SRC2 PPI: inactive

How did COC1=CCC2([N+](=O)[O-])CN(C)CC1([N+](=O)[O-])C2 (configuration not stated) do in these assays?
Tau fibril ThT: inactive; Tau fibril FP: inactive; TR SRC2 fluor cs: inactive; KDM4E inh: inactive; Tau fluor cs: inactive; TRb SRC2 PPI: inactive

How did C=C1C(=O)O[C@@H]2C[C@@H](C)[C@@H]3C=CC(=O)[C@@]3(C)[C@@H](OC(=O)CC(=O)O[C@H]3[C@@H]4C(=C)C(=O)O[C@@H]4C[C@@H](C)[C@@H]4C=CC(=O)[C@]43C)[C@H]12 do in these assays?
Tau fibril ThT: 2.82µM; Tau fibril FP: 8.91µM; TR SRC2 fluor cs: inactive; KDM4E inh: inactive; Tau fluor cs: inactive; TRb SRC2 PPI: inconclusive

Results for CCOP(=O)(OCC)C(NC(=O)c1cccc2ccccc12)C(Cl)(Cl)Cl (configuration not stated) ?
Tau fibril ThT: inactive; Tau fibril FP: inactive; TR SRC2 fluor cs: 32µM[quencher]; KDM4E inh: inactive; Tau fluor cs: inactive; TRb SRC2 PPI: inactive

Results for COc1cnc(OC)n2nc(NS(=O)(=O)c3c(OCC(F)F)cccc3C(F)(F)F)nc12 ?
TR SRC2 fluor cs: inactive; TRb SRC2 PPI: inactive

How did Cn1c(O)c(/C=N/NC(=O)c2ccncc2)c(=O)[nH]c1=S do in these assays?
Tau fibril ThT: inconclusive; Tau fibril FP: inactive; TR SRC2 fluor cs: inactive; KDM4E inh: inconclusive; Tau fluor cs: inactive; TRb SRC2 PPI: inactive

What do the screens show for `COc1ccc(-n2c(=S)[nH]c3c(sc(=S)n3-c3ccccc3)c2=O)c(OC)c1`?
Tau fibril ThT: 32µM; Tau fibril FP: inconclusive; TR SRC2 fluor cs: inactive; KDM4E inh: inactive; Tau fluor cs: inactive; TRb SRC2 PPI: inactive

How did O=[N+]([O-])c1cc([As](=O)(O)O)ccc1O do in these assays?
Tau fibril ThT: inconclusive; Tau fibril FP: inactive; TR SRC2 fluor cs: inactive; KDM4E inh: inconclusive; Tau fluor cs: inactive; TRb SRC2 PPI: inactive

What do the screens show for `Nc1ccccc1`?
TR SRC2 fluor cs: inactive; TRb SRC2 PPI: inactive

How did CCCCn1c(O)c(C(CC)=Nc2ccc3c(c2)CCC3)c(=O)[nH]c1=O do in these assays?
Tau fibril ThT: inconclusive; Tau fibril FP: inactive; TR SRC2 fluor cs: inactive; KDM4E inh: inactive; Tau fluor cs: inactive; TRb SRC2 PPI: inactive

How did O=C(O)C1CN(CP(=O)(O)O)CCN1 (configuration not stated) do in these assays?
Tau fibril ThT: inactive; Tau fibril FP: inconclusive; TR SRC2 fluor cs: inactive; Tau fluor cs: inactive; TRb SRC2 PPI: inactive

Results for N=C1/C(=C/c2ccc(OC(=O)c3ccco3)cc2)C(=O)N=C2SC=CN12 ?
Tau fibril ThT: inconclusive; Tau fibril FP: inactive; TR SRC2 fluor cs: inactive; KDM4E inh: 14µM; Tau fluor cs: inactive; TRb SRC2 PPI: inactive

Results for CCOc1ccc(OCC)c(NC(=O)CN2CCN(c3ccc(C)cc3C)CC2)c1 ?
Tau fibril ThT: inconclusive; Tau fibril FP: inactive; TR SRC2 fluor cs: inactive; KDM4E inh: inconclusive; Tau fluor cs: inactive; TRb SRC2 PPI: inactive

Results for NC1CCC(CC2CCC(N)CC2)CC1 (configuration not stated) ?
TR SRC2 fluor cs: inactive; TRb SRC2 PPI: inactive

What do the screens show for `Nc1ccc([As](=O)(O)O)cc1`?
Tau fibril ThT: inactive; Tau fibril FP: inactive; TR SRC2 fluor cs: inactive; KDM4E inh: 12.6µM; Tau fluor cs: inactive; TRb SRC2 PPI: inactive

How did CC1CCN(S(=O)(=O)c2ccc(NN=C(C#N)C#N)cc2)CC1 do in these assays?
Tau fibril ThT: 14.1µM; Tau fibril FP: inactive; TR SRC2 fluor cs: inactive; KDM4E inh: inactive; Tau fluor cs: inconclusive; TRb SRC2 PPI: inactive

What do the screens show for `CCSc1nnc([C@@H](N)Cc2c[nH]c3ccccc23)o1`?
Tau fibril ThT: inactive; Tau fibril FP: inactive; TR SRC2 fluor cs: inactive; KDM4E inh: inconclusive; Tau fluor cs: inactive; TRb SRC2 PPI: inactive

What do the screens show for `O=C1NC(=O)N(CCc2ccc(F)cc2)C(=O)/C1=C\C=C\c1ccccc1`?
Tau fibril ThT: 28µM; Tau fibril FP: inconclusive; TR SRC2 fluor cs: inactive; KDM4E inh: inactive; Tau fluor cs: inactive; TRb SRC2 PPI: inactive

How did COc1ccc(-n2c(=O)[nH]c3ccccc3c2=O)c(OC)c1 do in these assays?
Tau fibril ThT: inactive; Tau fibril FP: inactive; TR SRC2 fluor cs: inactive; KDM4E inh: inactive; Tau fluor cs: inactive; TRb SRC2 PPI: inactive

Results for COc1cc2c(cc1OC)C(C)N(C(=O)c1nccnc1C(=O)O)CC2 (configuration not stated) ?
Tau fibril ThT: inactive; Tau fibril FP: inactive; TR SRC2 fluor cs: inactive; KDM4E inh: inconclusive; Tau fluor cs: inactive; TRb SRC2 PPI: inactive

What do the screens show for `O=C(N/N=C/c1c(O)n(Cc2ccccc2)c(=O)[nH]c1=O)c1ccncc1`?
Tau fibril FP: inactive; TR SRC2 fluor cs: inactive; KDM4E inh: 20µM; Tau fluor cs: inactive; TRb SRC2 PPI: inactive

What do the screens show for `CCOP(=O)(OCC)SCCSCC`?
TR SRC2 fluor cs: inactive; TRb SRC2 PPI: inactive

What do the screens show for `Nc1ccc(C2(c3ccc(N)cc3)c3ccccc3-c3ccccc32)cc1`?
Tau fibril ThT: inconclusive; Tau fibril FP: inconclusive; TR SRC2 fluor cs: inactive; KDM4E inh: inconclusive; Tau fluor cs: 14µM[quencher]; TRb SRC2 PPI: inactive

Results for CCCCC(=O)N/N=C/c1c(O)n(CCc2ccccc2)c(=O)[nH]c1=O ?
Tau fibril ThT: inactive; Tau fibril FP: inactive; TR SRC2 fluor cs: inactive; KDM4E inh: inconclusive; Tau fluor cs: inactive; TRb SRC2 PPI: inactive
